Most compounds without a hit are left out; they make up all but 3% or so of the library.
Vif inh – HIV Vif self-association inhibitors, primary screen, imaging, HEK293T, single point; HEK293T cells, Vif self-association by quenched fluorescence, 24 h; inhibition, % at 7.49 µM; actives 0.35% (n = 340,000); AID 602346, 2012; in the data active means inhibition above about 50%, passing the limit was not always enough; inconclusive means no clear call, values can overlap the other calls; inactive means below about 31%
esBAF inh – Bmi1 luciferase reporter increase in mESCs, primary screen, esBAF inhibitor project, mouse ES cells, Bmi1 luciferase knock-in, single point; actives 2% (n = 350,000); AID 602393, 2012; 24 h; 100% = twice the neutral-well signal; reporter increase, % at 12.5 µM; in the data active means activation above about 40%; inconclusive means no clear call, values can overlap the other calls;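 further: 0% = median of the plate's neutral control wells and 100% = double that signal; a rise in the Bmi1 reporter signal indicates esBAF inhibition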
MITF act – activators of MITF-driven TRPM1 promoter reporter, primary screen, cell-based, SK-MEL-5, luciferase, single point; SK-MEL-5 TRPM1-promoter luciferase, 24 h; % of positive control, neutral wells = 0; activation, % at 12.5 µM; actives 0.75% (n = 300,000); AID 588334, 2011;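 active means mean activation of at least 80% with every replicate also reaching 80%; inconclusive means mean reaches 80% but some replicate falls short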;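 further: 0% = neutral control wells and 100% = parthenolide positive control wells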
PfHsp90 yeast 2 – growth inhibition of PfHsp90-expressing yeast, primary screen, antimalarial PfHsp90 inhibitor project, S. cerevisiae, BacTiter-Glo luminescence, single point, set 2 | inhibition, % at 9.4 µM | AID 504621, 2011 | BacTiter-Glo ATP, 48 h; yeast lacking PDR1 and PDR3 efflux regulators | actives 0.32% (n = 310,000);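 active means every replicate shows inhibition above about 80%, whatever the replicate mean, limit read from the data; inconclusive means mean inhibition reaches the set limit but some replicate falls short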;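 further: 0% = DMSO neutral controls and 100% = 20 µM radicicol positive controls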
Wnt bcat act – Wnt/beta-catenin pathway activators, primary screen, cell-based, plate reader, single point; actives 1.2% (n = 300,000); Wnt/beta-catenin reporter cell assay, activator; AID 743398, 2014; activation, % at 9.35 µM; in the data active means activation above about 30%, passing the limit was not always enough; inconclusive means no clear call, values can overlap the other calls;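 further: 0% = neutral control wells and 100% = positive control wells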
Glyco luc inh – increase of ERlucT glycosylation luciferase signal, primary screen, N-linked glycosylation inhibitor project, D54 ERlucT cells, luminescence, set 2 | D54 ERlucT glycosylation luciferase reporter, 24 h; percent of 100 nM tunicamycin response | reporter increase, % at 12.5 µM | actives 0.23% (n = 360,000);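 active means mean luciferase reporter signal, scaled so untreated is 0 and the glycosylation-blocking control 100, at or above a set limit in every replicate; inconclusive means mean reaches the limit but not every replicate does; inactive means mean below the limit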;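 further: luciferase carries N-glycosylation sites so blocking glycosylation raises the light; 0% = median of neutral control wells and 100% = median of 100 nM tunicamycin wells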
Active calls of the source: *; i = inactive; ? = inconclusive; . = not tested or not shown.

SMILES	Vif inh	esBAF inh	MITF act	PfHsp90 yeast 2	Wnt bcat act	Glyco luc inh
COc1ccccc1NC(=O)c1ccc2nsnc2c1	3	37	91*	-2	26	-2
Clc1ccc(/C=N/Nc2nc(Cl)nc3ccccc23)cc1	2	58*	.	-41	.	-2
Cc1ccc2c(c1)N(CC(=O)N1CCCCCC1)C(=O)C(C)O2 (stereo not drawn)	69*	-1	-5	16	-3	1
Nc1ccc(/C=C/C(=O)c2cccs2)cc1	?	68*	70	4	18	-8
COc1ccc(Br)cc1/C=N/NC(=O)c1ccc(COc2ccc3c(c2)CCC3)o1	-6	56*	21	-34	-2	2
CCOC(=O)c1ccc(Nc2ccc(C(C)=O)cc2)cc1	-2	76*	.	.	13	-3
COc1cc(-c2ccc(NC(=O)CN3CCC(C)CC3)c(OC)c2)ccc1NC(=O)CN1CCC(C)CC1	1	-6	.	-15	.	-10
Cc1ccc(C2CC(c3cccs3)=NN2C(=O)CSC2=NN3CCCC(=O)N=C3S2)cc1 (stereo not drawn)	-5	11	-4	2	-2	5
CCCc1nc(Nc2nc3ccccc3o2)nc(C)c1C(=O)OCC	-11	63*	116*	-2	.	-6
COc1ccccc1CN(C)C(=O)c1ccccc1Sc1ccccc1C#N	9	2	-1	0	-1	-3
Cc1cccc(NC(=S)NC(=O)c2ccc(Br)o2)c1C	-11	.	9	14	-1	-1
CC1CCCC(C)N1C(=O)COC(=O)CCc1nc2ccccc2c(=O)[nH]1 (stereo not drawn)	-1	3	-10	5	.	1
CN(C(=O)c1cc2c(=O)n3ccccc3nc2n1C)C1CCCCC1	1	11	69	25	37*	-4
Cc1nn(C)cc1CN(C)C(=O)c1cc(-c2ccccc2)nc2ccc(Br)cc12	-11	-1	21	-2	5	0
CCN(CC)CCN(C(=O)c1ccc2ncsc2c1)c1nc2cc3c(cc2s1)OCO3	4	55*	19	12	21	-1
Cc1cc(C)cc(C(=O)NCC(=O)NCCc2c[nH]c3ccccc23)c1	-9	-6	-21	-11	-1	2
C/C(NC(=O)c1cccc(F)c1)=C1/C(=O)C[C@@H]2[C@H]1C2(C)C	-7	65*	109*	-4	.	0
CC1CCCC(C)N1C(=O)c1cc(-c2ccc3c(c2)OCO3)on1 (stereo not drawn)	1	56*	95*	7	1	-4
Cc1cc(Cl)n2c(nc3cc(F)c(F)cc32)c1C#N	77*	.	-98	?	-22	9
CCOC(=O)c1ccccc1NC(=O)C1COc2ccccc2O1 (stereo not drawn)	-4	-4	3	-3	2	2
Cc1nc(NC(=O)/C=C/c2ccccc2)n[nH]1	26	40	-58	19	39*	15
COc1ccc(CNC(=O)COC(=O)c2cc(S(=O)(=O)N3CCOCC3)ccc2O)cc1OC	51*	11	0	6	-3	-2
COc1ccc(NC(=O)Nc2ccc3c(c2)[C@H]2C[C@@H](CC(=O)N4CCN(C)CC4)O[C@@H](CO)[C@H]2O3)cc1	.	-2	.	.	.	.
Nc1cccc(Oc2ccc3c(c2)C(=O)N(CC2CCCO2)C3=O)c1 (stereo not drawn)	2	50*	65	0	15	-1
CCC1(CC)Cc2ccccc2-c2nc(CN(C)C)[nH]c(=O)c21	15	1	-2	-12	1	2
SMILES	Vif inh	esBAF inh	MITF act	PfHsp90 yeast 2	Wnt bcat act	Glyco luc inh
O=C(N/N=C/c1cc(Br)cc(Cl)c1O)c1ccc2c(c1)OCO2	2	.	.	-49	-3	-3
COc1ccc(S(=O)(=O)NC(C)C(=O)NCc2ccc3c(c2)OCO3)cc1OC (stereo not drawn)	-9	1	2	7	1	4
COc1cc(SC)ccc1C(=O)NC1CCCCC1	13	54*	27	12	11	2
COC(=O)[C@@]1(Cc2ccc(OC)cc2)[C@@H]2[C@@H](CC(=O)[C@H]2CC(=O)C(=O)N(C)C)CN1C(=O)c1ccccc1	-1	1	6	0	2	0
CCn1c(SCC(=O)Nc2cc(C)on2)nnc1-c1ccc(OC)cc1	50*	.	0	4	2	0
COc1ccc(CCNC(=O)COC(=O)/C=C/c2ccc(OC)c(OC)c2)cc1	0	.	-6	-6	-6	0
O=C(Nc1ccccc1N1CCCC1)c1ccc(Br)o1	-5	3	10	.	.	-1
NC(Cc1c[nH]c2ccc(OCc3ccccc3)cc12)C(=O)O (stereo not drawn)	-21	1	0	2	-1	1
COCC(=O)Nc1c(C(=O)Nc2ccc3c(c2)OCCO3)oc2ccccc12	-3	9	92*	.	18	-10
O=C1c2ccccc2C(=O)N1c1cc([N+](=O)[O-])ccn1	2	-6	.	-17	-1	0
NNC(=O)c1ccc(COc2ccc3c(c2)CCC3)cc1	-25	.	17	6	11	1
COc1ccc(NC(=O)c2cc(C3CC3)on2)c(OC)c1	6	53*	.	8	-3	2
CC(=O)Nc1ccc2c(c1)ncn2C	-2	.	.	.	-4	3
COc1ccc(C2=NNC(=O)C2(C)Br)cc1 (stereo not drawn)	0	.	-5	2	51*	-1
O=C(Nc1nc(-c2cccs2)cs1)C1=COCCO1	-2	.	63	-21	-7	-3
COc1cccc(NC(=O)CCCn2c(=O)[nH]c3ccccc3c2=O)c1	6	-6	-9	-13	.	0
CCNc1nc(-c2ccc(Cl)cc2)cs1	-1	90*	111*	-30	.	-2
Cc1ccc2nc(SCC(=O)c3cc(C)n(C)c3C)[nH]c2c1	2	.	5	-6	.	-1
COc1cc2c(cc1OC)CN(C(=O)CN(C)S(=O)(=O)c1ccc(NC(C)=O)cc1)CC2	-6	-7	2	-4	-1	1
O=C(OCc1nc2ccccc2s1)C1CCN(S(=O)(=O)c2cccs2)CC1	.	56*	24	19	44*	-2
CCCc1cn(CC[C@@H]2CC[C@H](NC(=O)Nc3ccc4c(c3)OCO4)[C@@H](CO)O2)nn1	.	-4	.	.	.	.
COc1ccc(NC(=O)Nc2ccc3c(c2)C(=O)N([C@H](C)CO)C[C@@H](C)[C@@H](CN(C)S(=O)(=O)c2cn(C)cn2)OCCCC[C@H](C)O3)cc1	.	0	.	.	.	.
CCN(CC)S(=O)(=O)c1ccc(NC(=O)c2ccccn2)cc1	4	48*	69	-20	22	-2
O=C(COC(=O)c1ccc[nH]c1=O)NCCc1ccc(Cl)cc1Cl	-1	.	4	-10	50*	0
Cc1cc(Cl)ccc1OCCCC(=O)NO	13	-16	-21	-8	.	81*

Compound activity deposited in PubChem BioAssay by Broad Institute.
